Positions count from the first letter of the chain named. Whole data set: some 24,000 sequences, median “enrichment r” near 0.99, cut for the highest 2% near 3.7. Only a selection was taken, and the highest values are over-represented in it overall.
T1: UNK ZnF1-3 (human, UniProt Q9C0B0 31-174)
T1 sequence: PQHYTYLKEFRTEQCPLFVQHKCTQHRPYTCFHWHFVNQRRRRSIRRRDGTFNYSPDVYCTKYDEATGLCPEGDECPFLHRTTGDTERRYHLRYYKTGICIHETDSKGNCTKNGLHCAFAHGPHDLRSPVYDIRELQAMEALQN

B1: 178098831_178098951_708_CDS_ENSG00000116044_ENST00000397062|human|control|control (ssRNA)
RNA: GGGAGUUCUACAGUCCGACGAUCGAAAAAGGCUUUCUCUUGCUCCUUUUGGAGUUGUUCUUGUCUUUCCUUUUCAAGUUUUUUCUGUUUUUCCAGCUCAUACUCUUUCCGUCGCUGACUGAAGUCAAAUACUUCUCGACUUACCAACAGAGGAUUGAGCAUCA
B2: chr10:1038518:1038519:+_ENSG00000107937_ENST00000545048|hu_hu|hu_hu_hu_mus_False|68_68 (ssRNA)
RNA: GGGAGUUCUACAGUCCGACGAUCCAGUCUGUCAUGGUAAUUCUGUUGAGUAAAUUUGACUUUUCUCAUGUAAAAAUGUCGAAUCCGAUGAAUUUGAUAAUGUUUAUGAAUAACCGUUGGAGUCUUUCGUUGAGUCUUGGAUAACAACAGAGGAUUGAGCAUCA
B3: chr8:30550554:30550555:-_ENSG00000104687_ENST00000414019|hu_mus|FALSE|FALSE (ssRNA)
RNA: GGGAGUUCUACAGUCCGACGAUCGCCGGCAUUCUCCAGUUCCUCGGUGCAGUUGGAACUGAUGAGUGAAUCAAAAUUUCUCAGUACCUUAUCAUGCCUGAUCAUAAGAGAUGUCUUGGAGCCCAGGGCAGAGAGGAUGCCCGCCAACAGAGGAUUGAGCAUCA
B4: chr6:106728040:106728041:+_ENSMUSG00000013736_ENSMUST00000057578|mus_mus|FALSE|FALSE (ssRNA)
RNA: GGGAGUUCUACAGUCCGACGAUCAGGAGCCACACCAAGAUCAUAGAUCAGGUGGAUCAAAUGGUUUACAUGGUCACCAGUAAGAAUUUUCUUCAGUUCUACCCAAAUCCUCUCUCCUGAUAUUCCAGCCAAACCUUUGGCAUUCAACAGAGGAUUGAGCAUCA
B5: chr22:19452774:19452775:-_ENSG00000070010_ENST00000399523|hu_hu|hu_hu_hu_mus_False|88_108 (ssRNA)
RNA: GGGAGUUCUACAGUCCGACGAUCCUUUUCAUUAUAGUUGAUAGCAAUCACAUCCCCAGUCGUCAGACAGGCGAAGUUUCUCAAUGCAUUUUCUAAUACCGCUUUAGGGUUGGUAAUAUCCAGGAAGUCUGGGCUCUGAGGCUGCAACAGAGGAUUGAGCAUCA
B6: chr7:148083511:148083512:+_ENSMUSG00000025487_ENSMUST00000026560|mus_mus|motif|central (ssRNA)
RNA: GGGAGUUCUACAGUCCGACGAUCCAAAUCCAGCACUCGCGGCUGCACCCACGUCAUGUGAACCCGCUUGUCCACCUCGUCGGUGCUGCCUCUCACCAGCCCCACCGAGAGUGCCUUCAUCACCAGCAACUCCACCUUGUUGACCAACAGAGGAUUGAGCAUCA
B7: chr12:48362563:48362564:+_ENSG00000134291_ENST00000256686|hu_hu|hu_hu_hu_mus_False|1_68 (ssRNA)
RNA: GGGAGUUCUACAGUCCGACGAUCUCCGUCAAGCCCUUCGAUAGACCCUUGCGGGGGAAACUGUAAUAAUUCUAACUGGGGAAGGAAAAGAAACGCCAAAAACUUUCCAAAAAGCGGGGGUGGGGUGAGGCGGGAGGUUGGGAACAACAGAGGAUUGAGCAUCA
B8: chr12:48362563:48362564:+_ENSG00000134291_ENST00000256686|hu_hu|hu_hu_hu_mus_False|68_68 (ssRNA)
RNA: B7 RNA with U137G, U138G, G140A, A142G, A143U
B9: chr9:127911758:127911759:-_ENSG00000119414_ENST00000373547|hu_mus|motif|central (ssRNA)
RNA: GGGAGUUCUACAGUCCGACGAUCUCUCAAACGAGUCCAAGGUGGGGUAGGAGGAGUGACAAAACUGAUAGAAAAACACUGCGGUUGACACCAUAACAAACAAUAAAUUUAGAUAAUUUAAAAUUAAAAAAAAAGGCAAGAGGCCAACAGAGGAUUGAGCAUCA
B10: chr9:127911758:127911759:-_ENSG00000119414_ENST00000373547|hu_mus|FALSE|FALSE (ssRNA)
RNA: B9 RNA with G82U, G83A
B11: chr12:48362563:48362564:+_ENSG00000134291_ENST00000256686|hu_hu|hu_hu_hu_mus_False|68_108 (ssRNA)
RNA: GGGAGUUCUACAGUCCGACGAUCUCCGAAGGGUGAAUCGAUAGACCCUUGCGGGGGAAACUGUAAUAAUUCUAACUGGGGAAGGAAAAGAAACGCCAAAAACUUUCCAAAAAGCGGGGGUGGGGUGAGGCGGGAGGGGGAGGUCAACAGAGGAUUGAGCAUCA
B12: 118497214_118499730_2480_CDS_ENSG00000065183_ENST00000349139|human|control|control (ssRNA)
RNA: GGGAGUUCUACAGUCCGACGAUCAUAAGAGAAAGGCAGCACAAGUAGAGAUUCUUCCAGCUCACUCGACUUGAUCCCUUUAAAAAUCUCUAAUACAUAAGCUGAAGGUGAGAUACUGCCAUAAGCCAUUAGGAUGGGGUUGCUCAACAGAGGAUUGAGCAUCA
B13: chr16:46836887:46836888:-_ENSG00000155330_ENST00000285697|hu_mus|motif|central (ssRNA)
RNA: GGGAGUUCUACAGUCCGACGAUCACCAACAGAGUUUGAAGACAAAUAUCAGAGAAUAAGUCUUUGAUUGAUAAUUUUUCGGUUUAUUUCUGCCAAGGCAACUGAAAACACGAAAGCCUUCUCAUCAGAGAGGUUAGCAUAGAUCAACAGAGGAUUGAGCAUCA
B14: chr5:61651017:61651018:+_ENSG00000068796_ENST00000381103|hu_hu|FALSE|FALSE (ssRNA)
RNA: GGGAGUUCUACAGUCCGACGAUCCCUAUGUUCAUCAAUAGGAUCUGCUGUUGUUAAUGGUCUAUAAUCCAAACUUCCUCUAAAGUCUCUGAUCAUACACAUAAUUUCAUAAUUUGGGUUUGUAGCAUCAACGUCCUGGGCUCUCAACAGAGGAUUGAGCAUCA

Target: T1, UNK ZnF1-3
Assay: nsRBNS (natural sequence RNA bind-n-seq); RBNS binding buffer (assumed for nsRBNS): 25 mM Tris pH 7.5, 150 mM KCl, 3 mM MgCl2, 0.01% Triton X-100, 500 ug/ml BSA, 20 U/ml SUPERase-In, 4 C; UNK is unkempt and MSI1 is Musashi-1; names of the RNAs are library labels; protein concentration not given here; high values mean tight binding

Row | Binder | binding signal [enrichment R]
1 | B1 | 0.134
2 | B2 | 0.535
3 | B3 | 1.28
4 | B4 | 0.982
5 | B5 | 0.864
6 | B6 | 0.75
7 | B7 | 3.33
8 | B8 | 4.07
9 | B9 | 14
10 | B10 | 10.5
11 | B11 | 3.2
12 | B12 | 1.8
13 | B13 | 0.868
14 | B14 | 1.64

— article PMC12136788
